# Sampled rows, rich in hits. Any-hit rate of the full collection: about 4%.
# PAX8 reporter – inhibitors of PAX8-driven TPO luciferase reporter, primary screen, RMG-I cells, single concentration; SteadyGlo, 24 h; inhibition, % at 12.6 µM; 360,000 compounds, 1.2% hits; AID 652154, 2013;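 active means mean replicate inhibition at least 60% with every replicate also reaching 60%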;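 further: luciferase light reporting Pax8 driven TPO promoter activity; plate controls were median of neutral control wells for no effect and mitoxantrone controls for full effect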
# Mdm2-MdmX inh – inhibitors of human Mdm2-MdmX association, primary screen, cell-based, luminescence, split luciferase, SaOS-2, uHTS. Protein Mdm4 (Homo sapiens) + E3 ubiquitin-protein ligase Mdm2 (Homo sapiens), …. inhibition, % at 8 µM. 330,000 compounds, 3% hits. SaOS-2 split-luciferase Mdm2/MdmX complementation. AID 485346, 2010;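 active means inhibition of at least 50% at 8 µM in the primary screen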
# Target sequence (O15151 whole entry, looked up): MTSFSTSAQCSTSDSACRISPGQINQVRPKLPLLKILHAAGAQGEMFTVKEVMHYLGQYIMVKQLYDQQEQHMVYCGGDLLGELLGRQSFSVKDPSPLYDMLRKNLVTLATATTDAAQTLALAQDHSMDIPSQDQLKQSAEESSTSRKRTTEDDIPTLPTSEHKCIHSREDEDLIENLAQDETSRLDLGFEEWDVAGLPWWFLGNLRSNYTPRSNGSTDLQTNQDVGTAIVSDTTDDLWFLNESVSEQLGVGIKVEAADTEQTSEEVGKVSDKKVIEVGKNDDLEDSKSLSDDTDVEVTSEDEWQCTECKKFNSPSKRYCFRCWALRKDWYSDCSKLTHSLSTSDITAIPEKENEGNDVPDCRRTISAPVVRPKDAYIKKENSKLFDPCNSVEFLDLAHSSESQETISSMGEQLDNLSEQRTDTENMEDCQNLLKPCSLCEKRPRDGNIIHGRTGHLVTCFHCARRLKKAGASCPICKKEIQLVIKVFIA
# Target sequence (Q00987 whole entry, looked up): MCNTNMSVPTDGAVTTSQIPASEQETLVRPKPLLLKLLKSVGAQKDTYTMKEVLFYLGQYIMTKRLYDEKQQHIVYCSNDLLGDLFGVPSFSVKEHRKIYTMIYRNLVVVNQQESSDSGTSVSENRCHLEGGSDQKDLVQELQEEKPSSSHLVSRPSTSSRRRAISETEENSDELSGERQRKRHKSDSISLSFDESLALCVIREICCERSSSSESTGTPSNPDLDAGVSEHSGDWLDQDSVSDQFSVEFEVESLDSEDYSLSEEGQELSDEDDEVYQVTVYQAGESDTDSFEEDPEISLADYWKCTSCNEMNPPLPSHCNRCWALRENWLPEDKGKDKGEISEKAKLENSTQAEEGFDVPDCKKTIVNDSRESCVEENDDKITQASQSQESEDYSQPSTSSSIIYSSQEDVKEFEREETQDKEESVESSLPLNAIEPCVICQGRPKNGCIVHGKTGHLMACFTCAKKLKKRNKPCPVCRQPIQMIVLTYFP
# Gli-Sufu antag – Gli-Sufu pathway antagonists, primary screen, luciferase luminescence, Sufu-KO-LIGHT cells, uHTS; 340,000 compounds, 0.74% hits; Sufu-KO-LIGHT fibroblasts, Gli luciferase reporter luminescence; inhibition, % at 5 µM;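 active means inhibition above about 55%, limit read from the data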;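 further: 0% = DMSO-treated cells and 100% = wells with medium but no cells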
# Shn3 inh set2 – reduction of Shn3 3'UTR firefly luciferase signal, primary screen, Schnurri-3 inhibitor project, cell-based, Clone20 osteoblasts, set 2. inhibition, % at 12.5 µM. 360,000 compounds, 0.52% hits. Clone20 osteoblast Shn3 3'UTR firefly luciferase, 24 h. AID 588674, 2011;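 active means mean inhibition of at least 75% with every replicate also reaching 75%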;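 further: 0% = median of neutral control wells and 100% = pilot-screen positive control compound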
# Beta apoptosis – inhibitors of cytokine-induced beta cell apoptosis, primary screen, luminescence; INS-1E cytokine-induced death, ATP luminescence, 48 h; percent of positive-control rescue, neutral wells zero; protection from apoptosis, % (concentration not given with the values); 300,000 compounds, 0.8% hits; AID 435005, 2010;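 active means Every replicate reaches about 75%, or at least half do and their mean reaches it too, limit read from the data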;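 further: 0% = cytokine-treated negative control wells and 100% = positive control rescue; higher means more ATP so stronger rescue from cytokine killing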
# CSC inhib – cancer stem cell viability inhibitors, primary screen, luminescence | cancer stem cell-like cells viability | inhibition, % at 7.5 µM | 300,000 compounds, 1.1% hits; in the data active means inhibition above about 75%; tested in HMLE shEcad cells
# Mdm2-MdmX conf – Mdm2-MdmX complex disruptors, retested hits, confirmation, luminescence, single concentration; inhibition, % at 8 µM; 10,000 compounds, 55% hits; shares compounds with Mdm2-MdmX inh; Mdm2-MdmX binding, luminescent assay; AID 489028, 2010; in the data active means inhibition above about 40%
# FLuc counter – full-length luciferase signal inhibition, confirmation, counter-screen for Mdm2/MdmX interaction inhibitor project, cell-based, single concentration, SaOS-2. shares compounds with Mdm2-MdmX inh. SaOS-2 full-length luciferase counterscreen, luminescence. inhibition, % at 8 µM. 6,200 compounds, 77% hits. AID 504607, 2011;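 active means mean inhibition at 8 µM reaching about 37%, which flags the compound as non-specific, limit read from the data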;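 further: p53-null SaOS-2 cells with luciferase driven by a doxycycline-inducible promoter; compound on cells about two nights before reading with doxycycline added after day one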
# * marks the source's active call; other numbers are inactive results; u = inconclusive; x = not tested or not shown.
SMILES,PAX8 reporter,Mdm2-MdmX inh,Gli-Sufu antag,Shn3 inh set2,Beta apoptosis,CSC inhib,Mdm2-MdmX conf,others
COc1ccc(-c2csc(NC(=S)NC(=O)c3ccc(S(=O)(=O)N(C)C)cc3)n2)cc1OC,-5.1,70.4*,-1.5,4.0,-4.2,-0.9,22.7,
O=C(Nc1ccc(F)cc1)c1nc[nH]c1C(=O)Nc1ccc([N+](=O)[O-])cc1,0.1,92.4*,5.3,9.9,14.9,32.5,26.4,
CC(C)N(C(=O)[C@H]1C[C@H](CC(=O)NCc2cccc(C(F)(F)F)c2)C(=O)N2CCc3c([nH]c4ccc(Cl)cc34)[C@]12C)C(C)C,-3.8,94.8*,1.2,11.9,x,x,40.5*,FLuc counter=81.3*
Cc1ccc(C(=O)c2cc([N+](=O)[O-])ccc2N2CCN(C)CC2)cc1,x,50.3*,13.4,38.5,14.0,61.1,60.1*,FLuc counter=54.6*
O=C(Nc1cccc(Cl)c1)N[C@H]1CC[C@@H](CCn2cc(Cc3ccccc3)nn2)O[C@H]1CO,21.7,x,x,x,x,x,x,
COc1ccc(S(=O)(=O)Nc2ccc3c(c2)C(=O)N([C@@H](C)CO)C[C@H](C)[C@@H](CN(C)C(=O)c2ccncc2)OCCCC[C@H](C)O3)cc1,-2.4,x,x,x,x,x,x,
COc1cc(NC(=O)c2cccs2)ccc1NC(=O)c1cc2ccccc2o1,14.6,88.6*,1.5,43.7,15.1,11.3,52.4*,FLuc counter=116.7*
C[C@@H]1CN([C@@H](C)CO)C(=O)c2cccc(NC(=O)c3ccncc3)c2O[C@H]1CN(C)S(=O)(=O)c1ccc(Cl)cc1,10.4,x,x,x,x,x,x,
Oc1c(C(Nc2ccccn2)c2ccccn2)ccc2cccnc12 (stereo not given),37.0,53.0*,50.2,84.1,87.0*,-3.9,71.2*,FLuc counter=45.1*
CO[C@H]1CN(C)C(=O)c2cc(NC(=O)C3CCCCC3)ccc2OC[C@@H](C)N(Cc2nccs2)C[C@H]1C,5.3,x,x,x,x,x,x,
C[C@@H]1CN([C@@H](C)CO)C(=O)Cc2cc(NS(=O)(=O)c3ccc(Cl)cc3)ccc2O[C@H]1CN(C)C(=O)Nc1ccc2c(c1)OCO2,20.3,x,x,x,x,x,x,
CCOc1cc(NC(=O)c2ccccc2C)c(OCC)cc1NC(=O)C1=Cc2ccccc2OC1,x,61.7*,5.4,-24.3,0.6,x,16.4,
C[C@H]1CN([C@@H](C)CO)C(=O)c2cc(NC(=O)Nc3ccc(F)cc3)ccc2O[C@H]1CN(C)Cc1ccc(Cl)c(Cl)c1,7.8,x,x,x,x,x,x,
O=C(NCCc1cn2ccccc2n1)c1ccccc1F,x,-0.3,-8.3,-4.1,-2.9,3.4,x,
COc1ccc(-n2c(C)c([N+](=O)[O-])c3ccc(O)c(CN4CCCCC4)c32)cc1,-4.9,77.3*,-12.7,73.9,2.6,15.3,58.4*,FLuc counter=28.9
COCC#Cc1ccc2c(c1)O[C@H](CN(C)C)[C@@H](C)CN([C@@H](C)CO)S2(=O)=O,4.4,x,x,x,x,x,x,
CC1=NOC(=O)/C1=C\c1ccc(-c2ccc(Cl)cc2Cl)o1,-7.7,63.9*,20.8,13.1,x,x,6.0,
CCOc1cccc(/C=N/Nc2ccc(S(=O)(=O)N(CC)CC)cn2)c1O,u,81.5*,89.5*,u,117.4*,116.6*,84.5*,FLuc counter=55.0*
CC(C)c1cc(C(=O)NC2CCCc3c2cnn3-c2ccccc2F)no1 (stereo not given),44.3,89.7*,25.1,59.7,16.2,3.4,76.7*,FLuc counter=29.3
Cc1cccc(N(C)S(=O)(=O)c2ccc(-c3cc(C)no3)s2)c1,38.3,64.5*,7.7,-11.9,6.6,14.0,50.8*,FLuc counter=88.6*
CNC[C@@H]1OCCCC[C@@H](C)Oc2ccc(NC(=O)Nc3ccc(C(F)(F)F)cc3)cc2C(=O)N([C@H](C)CO)C[C@@H]1C,10.5,x,x,x,x,x,x,
O=C(CCl)NC1CCCc2ccccc21 (stereo not given),25.5,58.1*,10.3,-19.5,5.7,4.3,20.4,
CC(C)N(C(=O)[C@H]1C[C@H](CC(=O)NCc2cccc(C(F)(F)F)c2)C(=O)N2CCc3c([nH]c4cc(-c5ccco5)ccc34)[C@]12C)C(C)C,18.9,76.5*,-4.5,22.3,x,x,2.7,
CCN1CCN(Cc2ccc(NC(=O)c3ccc(C)c(NC(=O)c4nccn4C)c3)cc2C(F)(F)F)CC1,6.5,20.5,42.9,15.7,-4.1,4.1,x,
CCCNC(=O)Nc1ccc2c(c1)C(=O)N(C)C[C@H](OC)[C@@H](C)CN(C(=O)C1CC1)[C@@H](C)CO2,8.8,x,x,x,x,x,x,
SMILES,PAX8 reporter,Mdm2-MdmX inh,Gli-Sufu antag,Shn3 inh set2,Beta apoptosis,CSC inhib,Mdm2-MdmX conf,others
COc1ccccc1NC(=O)N1CCCCN2[C@H](C1)[C@H](c1ccc(-c3cccc(C#N)c3)cc1)[C@@H]2CO,20.5,x,x,x,x,x,x,
C[C@@H]1CN([C@@H](C)CO)C(=O)c2cc(NC(=O)c3ccccc3)ccc2O[C@@H](C)CCCCO[C@@H]1CN(C)Cc1ccncc1,10.6,x,x,x,x,x,x,
C/C=C/c1ccc([C@@H]2[C@H](CO)N(C(=O)CN(C)C)C23CN(C(=O)C2CCCC2)C3)cc1,-29.0,x,x,x,x,x,x,
C=CCN1Cc2ccccc2[C@H]2OC(c3ccc(OCCCO)cc3)=N[C@@]2(CC=C)C1=O,24.1,x,x,x,x,x,x,
CCOCCCNC(=O)/C(C#N)=C/c1ccc(-c2ccc(S(=O)(=O)N3CCOCC3)cc2)o1,x,22.5,1.1,-6.3,-5.1,9.9,x,
CC1=CC(C)(C)N2C(=O)C(=O)c3cc(OC(=O)c4ccco4)cc1c32,13.4,74.6*,-3.2,16.7,11.5,-6.7,58.9*,FLuc counter=51.6*
CSc1ccc(CCNC(=O)c2cc(-c3ccccc3)c(N3CCOCC3)s2)cc1,48.9,5.5,-11.5,-2.1,11.5,9.6,x,
Cc1ccc(-n2c3nc(=O)[nH]c(=O)c-3cc3cc([N+](=O)[O-])ccc32)cc1,-7.1,58.4*,-2.5,0.2,7.8,8.0,45.8*,FLuc counter=37.9*
COCC(=O)Nc1ccc2c(c1)[C@H]1C[C@@H](CC(=O)NCc3cccc(F)c3)O[C@H](CO)[C@H]1O2,0.7,x,x,x,x,x,x,
COc1ccc(/C=N/Nc2cc(C)nc(-n3nc(C)cc3C)n2)cc1,12.0,53.7*,11.6,52.8,90.0*,18.9,40.2*,FLuc counter=51.7*
COc1ccccc1OCC(O)Cn1c(=N)n(CCN2CCCCC2)c2ccccc21 (stereo not given),16.8,55.6*,36.0,80.6,-7.1,-4.5,45.5*,FLuc counter=73.8*
CCC(C(=O)O/N=C(\N)c1ccc(Cl)cc1)c1ccccc1 (stereo not given),-28.3,64.1*,-7.2,-17.1,-2.8,-12.2,13.8,
COc1ccc2[nH]c(=O)cc(C(=O)O)c2c1,9.0,7.5,-1.2,-0.1,-6.0,-4.7,x,

# Compound activity from PubChem BioAssay.
